RORg inh: inhibitors of mouse ROR gamma transcriptional activity; Drosophila S2 Gal4-RORgamma UAS-luciferase reporter, 20 h; Potency, µM (doses to about 53.6 µM), for the others: at the top dose activity change, negative = inhibition, hits mostly inhibitors; 5.4% of 310,000 active; P51450; note: % is set by controls: 0 for no effect and ±100 for the full control effect; nearly all actives have a fitted effect of over 60% in size
Target sequence (P51450 whole entry, looked up, the tested form may be a part): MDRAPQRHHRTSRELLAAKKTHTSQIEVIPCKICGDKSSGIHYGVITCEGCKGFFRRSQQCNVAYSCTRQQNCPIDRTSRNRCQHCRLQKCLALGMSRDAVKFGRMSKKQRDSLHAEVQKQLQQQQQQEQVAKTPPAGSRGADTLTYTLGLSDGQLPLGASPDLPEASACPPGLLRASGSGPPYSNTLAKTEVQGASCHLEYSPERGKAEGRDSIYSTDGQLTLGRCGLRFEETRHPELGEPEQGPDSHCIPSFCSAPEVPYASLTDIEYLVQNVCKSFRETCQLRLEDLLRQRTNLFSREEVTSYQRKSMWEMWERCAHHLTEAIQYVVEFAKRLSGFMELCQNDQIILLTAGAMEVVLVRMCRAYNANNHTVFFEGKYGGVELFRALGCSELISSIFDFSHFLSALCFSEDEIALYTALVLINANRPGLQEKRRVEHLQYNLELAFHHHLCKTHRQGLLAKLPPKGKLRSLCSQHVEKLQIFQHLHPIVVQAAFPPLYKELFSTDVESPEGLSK
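Schneider cells (Drosophila), stable Gal4 DBD–ROR gamma + UAS-luc; 1 hr cmpd preincubation; Cu2+ induction 700 uM final; 20 hr ambient; luminescence.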
ELG1 DNA repair: ELG1-dependent DNA repair inhibition; HEK293T ELG1-luciferase reporter, luminescence, 16 h; DNA damage induced by 5-fluorouridine; 2.3% of 330,000 active; Potency, µM (doses to about 46.1 µM), for the others: at the highest dose activity change, negative = inhibition, usual class: inhibitors; note: % is set by controls: 0 for no effect and ±100 for the full control effect; nearly all actives have a fitted effect of over 55% in size
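Reporter activity after DNA damage by 5-fluorouridine is monitored. Compound-treated cells incubate 16 hr at 37 °C, then ONE-Glo is added for 30 min before luminescence reading.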
VP16 counter: counter-screen for ROR gamma inhibitors: Gal4-VP16 reporter; AID 2546; Potency, µM (doses to about 53.6 µM), inactives show at the top dose activity, negative = inhibition, most hits filed as inhibitors; 3.5% of 310,000 active; Drosophila S2 Gal4-VP16 UAS-luciferase, luminescence, 20 h;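 note: Gal4-VP16 expression switched on by copper sulfate through the metallothionein promoter; % is set by controls: 0 for no effect and ±100 for the full control effect; nearly all actives have a fitted effect of over 50% in size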
SW480 rerep: inducers of DNA re-replication in SW480 colon cancer cells; SW480 DNA re-replication, Hoechst DNA content imaging, 48 h; Potency, µM (doses to about 46.1 µM), inactives show top-dose re-replication activation, most hits filed as activators; AID 624297; 1.8% of 340,000 active; note: % of control where 0% means no effect; nearly all actives have a fitted effect of over 55% in size
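DNA re-replication was detected as more nuclei of elevated Hoechst intensity after 48 hr exposure to compound (23 nL pinned per well of 250 cells).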
MCF10A rereplic: DNA re-replication induction in MCF 10a cells. MCF 10A DNA re-replication, Hoechst nuclear intensity, 48 h. Potency, µM (highest dose often 46.1 µM), inactives show at the top dose activity, positive = re-replication, actives largely listed as activators. 2.9% of 350,000 active. AID 624296; note: % of control where 0% means no effect; nearly all actives have a fitted effect of over 50% in size
An asterisk follows results filed as active; ? = inconclusive; · = no result shown; [ ] = remark or other dose. A selection: hits, their analogues and other compounds. The true share with any hit is near 10%. Calls come from the whole dose curve; as a rule, active = well fitted curve in the direction sought with a large enough effect; inconclusive = small, poorly fitted or top-dose-only effect, or another doubt; inactive = no such curve, though single readings can be large; an effect the other way counts as inactive or inconclusive. Potency is the fitted concentration of half-maximal effect.

SMILES	RORg inh	ELG1 DNA repair	VP16 counter	SW480 rerep	MCF10A rereplic
COc1ccc(C(=O)C23CC4CC(C2)CC(C(=O)c2ccc(OC)cc2)(C4)C3)cc1	-1%	5.8µM*	?	3%	-5%
CCN(C(=O)c1ccc2c(=O)n3c(nc2c1)CCCCC3)c1ccc(F)cc1	2%	3%	-5%	-12%	6%
Cc1ccc(S(=O)(=O)C2(C(=O)N3CCN(c4cc(C)ccc4C)CC3)CC2)cc1	3%	26µM*	-2%	22%	3%
Brc1ccc(N=Nc2ccc3ccccc3n2)cc1	0.11µM*	?	0.45µM*	-19%	-15%
COc1cc2c(C#CCCO)c(-c3ccc(C#N)cc3)oc(=O)c2cc1OC	·	21%	·	-14%[9.22 µM]	6.5µM*
C=CCn1c(SCc2ccc(C(=O)O)cc2)nc2sc(C)c(C)c2c1=O	4µM*	?	7.1µM*	-1%	-5%
CC1CCN(CC(=O)Nc2ccc(N3CCCCCC3)cc2)CC1	3%	6%	9%	?	?
O=C1c2cccc3cccc(c23)C(=O)N1CCN1CCN(C(=S)Nc2ccc(Cl)cc2)CC1	2.8µM*	-3%	-7%	-2%	-4%
Cn1c(=O)n(Cc2ccc(Cl)cc2)c(=O)c2c1nc1n2CCN1Cc1ccco1	?	26µM*	-1%	-1%	7%
O=C(O)c1ccc(B(O)O)cc1	-23%	·	3%	·	·
CNC(=S)N/N=C1\C(=O)c2cccc3cccc1c23	0.5µM*	?	2.5µM*	?	10µM*
Cc1cccc(C)c1NC(=O)CN(C)C(C)C(=O)NCC(=O)Nc1ccc(F)c(F)c1F (centres undefined)	·	-16%	·	-10%	15%
Cc1cccc(C2=NN(c3ccccc3)[C@@H](C(=O)N3CCOC3=O)[C@@H]2c2ccccc2)c1	-2%	-12%	-6%	16µM*	?
COc1ccccc1NC(=S)N(Cc1ccc(C)cc1)Cc1cccnc1	7.9µM*	0%	4%[10 µM]	-1%	2%
CC(=O)Nc1ccccc1NC(=O)C/C(C)=N/NC(=O)c1ccc([N+](=O)[O-])c(Cl)c1	?	-3%	-8%	0%	?
CCc1nnc(NC(=O)[C@@H](NC(=O)c2cccc(S(=O)(=O)N3CCOCC3)c2)C(C)C)s1	19%	-4%	3%	-2%	-2%
O=C(Nc1nnc(C2=COCCO2)o1)c1ccc(Cl)cc1	0.63µM*	13%	-88%	?	15%
CN1CCN(c2nc(-c3ccc(Cl)cc3Cl)nc3ccccc23)CC1	-5%	-5%	-2%	-5%	-3%
O=C(NNc1nc(-c2ccccc2)cs1)c1ccco1	3.5µM*	?	5µM*	18µM*	3%
CCN1C/C(=C\c2cccc([N+](=O)[O-])c2)C(=O)/C(=C/c2cccc([N+](=O)[O-])c2)C1	29%	3.3µM*	1%	0.58µM*	2.6µM*
Nc1nc(C(F)(F)F)c(Br)c(=O)n1N	-10%	-12%	3%	-3%	5%
CCOC(=O)c1cn[nH]c1NC(=S)Nc1ccc(Cl)cc1	2.8µM*	?	?	-2%	0%
CCNC(=O)NC(=O)COC(=O)c1cccc(S(=O)(=O)N2CC3(C)CC2CC(C)(C)C3)c1 (centres undefined)	·	-29%	·	-35%	?
Cc1ccc(NC(=O)CSc2nnc3c(n2)[nH]c2ccccc23)cc1	11%	-2%	-2%	-21%	-13%
Cc1ccc(NC(=S)NCc2cccs2)cc1	11µM*	?	?	-2%	11%
SMILES	RORg inh	ELG1 DNA repair	VP16 counter	SW480 rerep	MCF10A rereplic
CCOC(=O)C1=C(COC(=O)CCOc2ccc(OC)cc2)NC(=O)NC1C (centres undefined)	·	1%	·	-16%	-6%
COc1cc([N+](=O)[O-])ccc1NC(=O)COC(=O)C1=NN(c2ccccc2)C(=O)CC1	·	0%	·	-2%	-3%
Cc1cc2nc(-c3ccc(SCC(=O)NC(C)C)nc3)[nH]c2cc1C	40%	?	-16%	·	·
CN(c1ccc(C(=O)NCCSCc2c(F)cccc2Cl)cc1)S(C)(=O)=O	14%	13µM*	-3%	-4%	?
N#CC1=C(S)N(c2ccccc2)C(c2ccc(-c3cc(Cl)ccc3Cl)o2)NC1=O (centres undefined)	13µM*	2%	?	-10%	?
CC1(C(=O)NNC(=S)NCc2ccco2)CC1(Cl)Cl (centres undefined)	8.9µM*	-5%	-2%	-10%	-19%

Screens: PubChem BioAssay, National Center for Advancing Translational Sciences (NCATS)
